Measured values published in PubChem BioAssay.
Values joined by “and” are separate entries in the source; they are usually repeats but may differ in a detail not shown here. Identical values can stand only once. Active and inactive are the calls of the source.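 Rule for the calls, unless noted: active = thallium flux through the channel raised or lowered by more than 3 SD from vehicle-only wells, actives on both sides; inactive = the rest.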

What was measured:
[1] = system: Hepatitis C virus NS3 helicase; test: blockers of NS3h binding to DNA – biochemical, fluorescence polarization, NIH Clinical Collection, primary screen (AID 743270; call rule not given here); conditions: NS3 helicase binding to Cy5-dT15 DNA, stronger effect = higher value, concentration not given here
[2] = target: Single-stranded DNA-binding protein (Escherichia coli (strain K12)) (UniProt P0AGE0); test: SSB-ssDNA binding inhibitors – biochemical, fluorescence polarization, NIH Clinical Collection, counter-screen for HCV NS3 helicase inhibitor project (AID 743271; in the data active = inhibition above about 28%); conditions: E. coli SSB-DNA binding, stronger effect = higher value, concentration not given here
[3] = compounds distorting NS3 helicase fluorescence signal – biochemical, NIH Clinical Collection, artefact control for HCV NS3 helicase inhibitor project (AID 743272; call rule not given here;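 note: HCV NS3 helicase with a Cy5 labelled single stranded DNA probe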); conditions: fluorescence interference counterscreen, HCV NS3 helicase assay; stronger effect = lower value
[4] = Wnt pathway potentiators raising nuclear beta-catenin – imaging, WNT3A-conditioned medium, mouse C2C12, NPC library, primary screen (AID 1117326; in the data active = nuclear beta-catenin stimulation mostly above about 4.2%, no sharp cut-off; inactive = mostly below about 10%); conditions: stronger effect = higher value
[5] = stimulators of insulin release from INS-1E, primary screen, cell-based, 5 mM glucose, NPC library (AID 1117329;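 active = compound raises insulin release from rat beta cells at 5 mM glucose, no numeric limit stated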); conditions: rat INS-1E insulin secretion, at 10 µM, stronger effect = higher value
[6] = growth inhibition of GSK3B-pretreated HCT116 cells – cell-based, CellTiter-Glo, 0.2 to 20 µM (AID 1117336;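 active = compounds lowering colon cancer cell viability after pretreatment blocking the GSK3B kinase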); conditions: HCT116 viability after GSK3B inhibitor, at 20 µM, stronger effect = higher value
[7] = inhibition of endothelial tube formation, primary screen, imaging, VEGF stimulated, CD31 staining, tube area, NPC library (AID 1117340;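 active = compound that reduces growth-factor-driven endothelial tube area in a mixed cell culture, no cutoff stated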); conditions: VEGF-stimulated ADSC/ECFC co-culture, at 10 µM, stronger effect = higher value
[8] = GLP1 release stimulators, primary, NCI-H716, NPC library (AID 1117341;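 active = compound raises GLP1 secretion from the human gut endocrine cells, with no numeric limit stated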); conditions: NCI-H716 cells, at 10 µM, stronger effect = higher value
[9] = HCT116 colon cancer cell growth inhibition, primary screen, CellTiter-Glo luminescence, NPC library (AID 1117342;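 active = compounds that lower survival of HCT116 colon cancer cells in the luminescence readout, no numeric limit stated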); conditions: at 20 µM (top of the series)
[10] = reduced SW480 viability measured with CellTiter-Glo, NPC library, primary (AID 1117343;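 active = compounds that lower viability of the colon cancer cells in the luminescence readout, with no numeric limit stated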); conditions: CellTiter-Glo luminescence; at 20 µM (top of the series)
[11] = NPC library primary testing for decreased DLD-1 cell viability via CellTiter-Glo (AID 1117346;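 active = compounds that lower survival of DLD-1 colon cancer cells in the luminescence readout, no cutoff given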); conditions: DLD-1 viability, CellTiter-Glo luminescence; at 20 µM (top of the series)
[12] = target: 6-phosphogluconate dehydrogenase, decarboxylating (Homo sapiens) (UniProt P52209); test: inhibition of human phosphogluconate dehydrogenase – biochemical, recombinant enzyme, NADPH absorbance, primary screen (AID 1159550;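 active = at least 20% inhibition of 6-phosphogluconate dehydrogenase activity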); conditions: recombinant 6PGD, NADPH absorbance 341 nm; at 10 µM; stronger effect = higher value
[13] = EMT-state selective cytotoxicity in co-culture – imaging, PC-3E GFP, TEM4-18 mCherry, primary screen (AID 1345086;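 active = compounds killing one labelled cell type while sparing the other, by normalised counts and ratio limits, not self-fluorescent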;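 for all read-outs here: cells exposed to compound for 72 h before imaging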;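 for red/green cell ratio (normalised): normalised mesenchymal count divided by normalised epithelial count so high means epithelial killing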); conditions: PC-3E GFP / TEM4-18 mCherry co-culture, imaging cell counts, at 1 µM; for red/green cell ratio (normalised): actives lie on both sides, counts scaled to control wells, 1 = unselective
[14] = MELAS cybrid and Rieske KO viability enhancers – cell-based, MELAS cybrids, Rieske KO mouse fibroblasts, CellTiter-Glo, primary screen (AID 1508586;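 active = mean z-score across replicates of 1.96 or higher in either the MELAS or the Rieske mutant cell line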;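 note: z relative to plate mean and SD of compound and empty wells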); conditions: low glucose
[15] = target: NAD(+) hydrolase SARM1 (Homo sapiens) (UniProt Q6SZW1); test: blocking NAD cleavage by SARM1 SAM-TIR – cell lysate, NAD-Glo luminescence (AID 1508614;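 active = compound whose remaining NAD level is above about 45 nM, limit read from the data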;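 note: higher remaining NAD means stronger inhibition of SARM1 NADase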); conditions: SAM-TIR HEK293T lysate NADase, at 1 µM, stronger effect = higher value
[16] = target: Mitogen-activated protein kinase 7 (Homo sapiens) (UniProt Q13164); test: Gal4-ERK5 driven luciferase induction – cell-based, HTS, primary screen (AID 1508626;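 active = luciferase signal above three times the same-plate solvent-only control wells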;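 note: luciferase driven by Gal4-ERK5 fusion binding five Gal4 sites before minimal TATA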); conditions: HeLa Gal4-ERK5 transactivation, 18 h, at 5 µM, stronger effect = higher value
F380Y = test: BK channel mutant inhibitors and activators – cell-based, U2OS BacMam, thallium flux, beta subunits, selectivity assay, profiling panel (AID 1259406); conditions: U2OS BacMam BK variants, at 30 µM;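 note: initial slope of Thallos dye fluorescence rise after thallium is added; log ratio against the mean of 0.3% DMSO vehicle wells on the same plate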
F380Y/beta2Delta = test: as above; conditions: U2OS BacMam BK variants, at 30 µM
[17] = target: Calcium-activated potassium channel subunit alpha-1 (Homo sapiens) + Leucine-rich repeat-containing protein 26 (Homo sapiens) (UniProt Q12791+Q2I0M4); test: as above; conditions: U2OS BacMam BK variants, F380Y/Slo1WT/gamma1, at 30 µM
[18] = measured here: epithelial PC-3E GFP cell survival
[19] = measured here: mesenchymal TEM4-18 mCherry cell survival
[20] = MELAS cybrid survival, CellTiter-Glo 48 h, stronger effect = higher value
[21] = Rieske KO mouse fibroblast survival, CellTiter-Glo 72 h

NAD(+) hydrolase SARM1 (Homo sapiens), sequence (Q6SZW1 whole entry, looked up, the tested form may be a part): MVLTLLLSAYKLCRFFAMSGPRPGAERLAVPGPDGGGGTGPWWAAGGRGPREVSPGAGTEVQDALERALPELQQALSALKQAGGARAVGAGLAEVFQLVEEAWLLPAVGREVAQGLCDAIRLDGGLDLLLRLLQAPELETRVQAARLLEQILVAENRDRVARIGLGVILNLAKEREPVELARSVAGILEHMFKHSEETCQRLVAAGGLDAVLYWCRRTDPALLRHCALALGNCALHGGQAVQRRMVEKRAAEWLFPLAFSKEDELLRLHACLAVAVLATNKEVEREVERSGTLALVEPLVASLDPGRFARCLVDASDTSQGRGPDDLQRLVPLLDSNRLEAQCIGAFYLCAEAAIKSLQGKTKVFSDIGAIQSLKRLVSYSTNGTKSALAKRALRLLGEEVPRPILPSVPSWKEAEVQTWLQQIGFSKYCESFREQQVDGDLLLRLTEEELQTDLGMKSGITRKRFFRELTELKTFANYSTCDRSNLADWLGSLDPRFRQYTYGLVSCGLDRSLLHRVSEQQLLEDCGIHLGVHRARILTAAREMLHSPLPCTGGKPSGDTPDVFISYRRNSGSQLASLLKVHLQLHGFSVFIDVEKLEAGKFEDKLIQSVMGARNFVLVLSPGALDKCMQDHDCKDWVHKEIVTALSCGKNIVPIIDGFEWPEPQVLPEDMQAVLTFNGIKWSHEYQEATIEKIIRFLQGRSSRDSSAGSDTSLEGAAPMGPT
Calcium-activated potassium channel subunit alpha-1 (Homo sapiens) + Leucine-rich repeat-containing protein 26 (Homo sapiens), sequence (Q2I0M4 whole entry, looked up, one chain of several): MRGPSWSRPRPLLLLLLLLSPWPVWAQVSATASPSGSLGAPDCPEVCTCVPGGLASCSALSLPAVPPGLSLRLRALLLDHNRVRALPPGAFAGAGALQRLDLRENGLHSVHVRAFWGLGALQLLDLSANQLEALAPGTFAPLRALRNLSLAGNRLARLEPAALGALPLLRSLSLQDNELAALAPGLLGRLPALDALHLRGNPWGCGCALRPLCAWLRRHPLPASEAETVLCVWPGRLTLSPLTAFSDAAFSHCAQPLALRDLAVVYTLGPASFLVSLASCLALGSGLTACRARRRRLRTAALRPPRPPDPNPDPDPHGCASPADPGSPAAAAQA
6-phosphogluconate dehydrogenase, decarboxylating (Homo sapiens), sequence (P52209 whole entry, looked up): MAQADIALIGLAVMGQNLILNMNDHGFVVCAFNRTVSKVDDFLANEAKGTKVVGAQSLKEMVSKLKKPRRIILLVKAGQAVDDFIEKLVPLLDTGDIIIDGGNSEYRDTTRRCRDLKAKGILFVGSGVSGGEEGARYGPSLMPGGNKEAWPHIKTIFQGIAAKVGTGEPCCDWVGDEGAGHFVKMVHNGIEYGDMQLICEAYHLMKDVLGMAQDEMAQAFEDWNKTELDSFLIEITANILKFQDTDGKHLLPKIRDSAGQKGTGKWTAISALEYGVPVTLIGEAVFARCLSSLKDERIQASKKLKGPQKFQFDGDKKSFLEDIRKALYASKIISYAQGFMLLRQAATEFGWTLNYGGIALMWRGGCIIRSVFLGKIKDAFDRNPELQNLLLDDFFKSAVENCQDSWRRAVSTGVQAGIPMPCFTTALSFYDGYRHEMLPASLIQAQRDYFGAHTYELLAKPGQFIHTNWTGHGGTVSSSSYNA
Mitogen-activated protein kinase 7 (Homo sapiens), sequence (Q13164 whole entry, looked up, the tested form may be a part): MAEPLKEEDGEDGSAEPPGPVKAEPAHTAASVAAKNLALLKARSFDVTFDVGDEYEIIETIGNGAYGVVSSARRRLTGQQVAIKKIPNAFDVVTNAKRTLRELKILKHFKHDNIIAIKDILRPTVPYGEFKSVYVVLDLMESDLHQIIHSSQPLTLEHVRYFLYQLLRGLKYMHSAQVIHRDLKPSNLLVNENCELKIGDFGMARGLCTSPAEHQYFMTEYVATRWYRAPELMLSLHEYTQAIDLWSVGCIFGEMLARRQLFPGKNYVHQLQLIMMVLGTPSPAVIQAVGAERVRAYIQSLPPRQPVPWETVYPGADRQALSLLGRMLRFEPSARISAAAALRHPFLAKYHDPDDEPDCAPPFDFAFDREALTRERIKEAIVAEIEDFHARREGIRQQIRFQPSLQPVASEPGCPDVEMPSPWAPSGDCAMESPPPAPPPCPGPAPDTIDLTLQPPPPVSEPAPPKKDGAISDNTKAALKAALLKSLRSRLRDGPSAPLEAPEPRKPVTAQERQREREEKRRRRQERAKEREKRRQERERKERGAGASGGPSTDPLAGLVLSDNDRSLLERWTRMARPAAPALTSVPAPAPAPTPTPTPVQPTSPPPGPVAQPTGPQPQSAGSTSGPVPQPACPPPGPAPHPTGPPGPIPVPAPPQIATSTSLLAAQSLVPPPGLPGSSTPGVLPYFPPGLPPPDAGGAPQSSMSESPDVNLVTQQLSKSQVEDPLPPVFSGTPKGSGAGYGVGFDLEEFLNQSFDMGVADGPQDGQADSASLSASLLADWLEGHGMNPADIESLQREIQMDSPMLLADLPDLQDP

CC[N+](C)(C)c1cccc(O)c1
0.65: normalised cell number [13, 18]
inactive: inhibition [1] -1.36% | inhibition [2] 0.29% | fluorescence ratio [3] 0.96 | nuclear beta-catenin stimulation ([4]; at 10 µM) -1.7% | insulin secretion stimulation [5] 0% | viability decrease [6] -29% | tube area decrease [7] -7.4% | GLP1 secretion stimulation [8] 0.7% | inhibition of viability [9] -0.1% | viability decrease (inhibition) [10] -11.1% | viability decrease (inhibition) [11] -13.2% | inhibition [12] -4.48% | red/green cell ratio (normalised) [13] 1.2 | z-score [14, 20] -0.344 | remaining NAD [15] 10 nM | luciferase signal [16] 68 AU | log fold change Tl+ flux (F380Y) 0.0242 | log fold change Tl+ flux (F380Y/beta2Delta) 0.0329 | log fold change Tl+ flux [17] -0.0327
0.9%: nuclear beta-catenin stimulation ([4]; stimulation, at 2 µM)
0.198: z-score [14, 21]
0.78: normalised cell number [13, 19]

Nc1nc(N)c2nc(-c3ccccc3)c(N)nc2n1
active: viability decrease [6] 91.2% | inhibition of viability [9] 83% | viability decrease (inhibition) [10] 75.8%
1: normalised cell number [13, 18]
4.7%: nuclear beta-catenin stimulation ([4]; stimulation, at 2 µM)
1.25: normalised cell number [13, 19]
-0.161 and 0.254: z-score [14, 21]
inactive: inhibition [1] 7.73% | inhibition [2] 7.91% | fluorescence ratio [3] 0.9 | nuclear beta-catenin stimulation ([4]; at 10 µM) 17.3% | insulin secretion stimulation [5] -0.7% | tube area decrease [7] 10.4% | GLP1 secretion stimulation [8] 2.6% | viability decrease (inhibition) [11] 0.75% | inhibition [12] 13.3% | red/green cell ratio (normalised) [13] 1.25 | z-score [14, 20] -0.205 and 1.1 | remaining NAD [15] 10 nM | luciferase signal [16] 48 AU | log fold change Tl+ flux (F380Y) 0.00573 | log fold change Tl+ flux (F380Y/beta2Delta) 0.0397 | log fold change Tl+ flux [17] 0.00721

CC(C)[N+](C)(CCOC(=O)C1c2ccccc2Oc2ccccc21)C(C)C
inactive: inhibition [1] -1.36% | inhibition [2] 0.29% | fluorescence ratio [3] 0.96 | nuclear beta-catenin stimulation ([4]; at 10 µM) 1.3% | insulin secretion stimulation [5] 0.2% | viability decrease [6] -14.9% | tube area decrease [7] 9.2% | GLP1 secretion stimulation [8] 0.4% | inhibition of viability [9] 6.7% | viability decrease (inhibition) [10] -1.5% | viability decrease (inhibition) [11] -16.9% | inhibition [12] 6.27% | red/green cell ratio (normalised) [13] 1.27 | z-score [14, 20] 0.349 | remaining NAD [15] 10 nM | luciferase signal [16] 48 AU | log fold change Tl+ flux (F380Y) 0.0202 | log fold change Tl+ flux (F380Y/beta2Delta) 0.0277 | log fold change Tl+ flux [17] -0.0355
1.3: normalised cell number [13, 19]
1.02: normalised cell number [13, 18]
0.213: z-score [14, 21]
3.3%: nuclear beta-catenin stimulation ([4]; stimulation, at 2 µM)
